Hit rate of the full screen: of about 2,300 compounds, about 1,200 (52%) were called active. No rule for the calls is given here. So high a share suggests a set chosen from earlier hits. This is one part of the list. Entries with a potency or affinity are not part of this list.

The assay is described as follows: mammalian cell cytotoxicity, dose response, cytotoxicity control for M. tuberculosis inhibitor project (AID 435019).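 Also: lower values mean fewer viable cells so more cytotoxicity.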 To be noted: cytotoxicity counter-screen; series mostly up to 40 µM. For orientation: Counterscreens check selectivity or assay interference.
For the compound `COc1ccccc1N1CCN(/N=C/C(Cl)=C/c2ccccc2)CC1`, the call was inactive. The entry for `OCCN(/C=N/c1nc(-c2ccc(Br)cc2)cs1)CCO` is “inactive”. The entry for `CCOC(=O)c1cnc(SC2CCc3ccccc3C2=O)nc1N` (configuration not stated) is “inactive”.

With `CCOC(=O)c1cc2cc3ccccc3cc2oc1=O`, the outcome was inactive. The entry for `CC(Oc1cc2oc(=O)c3c(c2cc1Cl)CCCC3)C(=O)NCc1ccccn1` (configuration not stated) is “inactive”; for `CCOC(=O)C1CCN(c2cc3c(cc2NC(=O)c2ccccc2Cl)n(C)c(=O)n3C)CC1` it is “inactive”. With `CCN(CC(=O)NCc1cccs1)C(=O)c1ccc([N+](=O)[O-])o1`, the call was inactive. The entry for `CC1=NN(c2ccc(C)c(C)c2)C(=O)/C1=C\C=C\c1ccc([N+](=O)[O-])o1` is “inactive”. For the compound `CC(C)=N/N=C1/NC(=O)C(Cc2ccccc2)S1` (configuration not stated), the compound was classed as inactive.

In the case of `Cc1cc(Nc2ccccc2)c2c([N+](=O)[O-])ccc(C)c2n1`, the outcome was inactive. On to `Cc1ccc(N/N=C/C=C/c2ccco2)cc1`, for which the compound was called inactive. The result for `O=c1c2cc(-c3ccccc3)sc2ncn1/N=C/c1ccco1` reads “inactive”. Consider `CCOC(=O)c1nc2sc3c(c2c(=O)[nH]1)CCC(C)C3` (configuration not stated), for which the compound was called inactive. The result for `CCOC(=O)CCCNC(=O)COC(=O)c1cc(Br)c(Br)s1` reads “inactive”; that for `CCOC(=O)CSc1nn(-c2ccccc2)c(=S)s1`, “inactive”. For `CCOC(=O)CSc1nnc(SCCN2C(=O)c3ccccc3C2=O)s1`, the compound was called inactive. In the case of `Cc1ccc2c(c1)C1C[N+](C)(CC(=O)c3ccc(Cl)cc3Cl)CCC1N2C(=O)c1ccc(F)cc1` (configuration not stated), the result was inactive. As to `COC(=O)COc1ccc(-c2ccccc2)cc1C=O`, the result was inactive. The entry for `CCCCCCCCSc1nnc(CSc2nc3nc(C)cc(C)n3n2)o1` is “inactive”; for `Cc1cc(C)c2cc(C(=O)Nc3ccc(C)c(F)c3)[nH]c2c1` it is “inactive”; for `COC(=O)c1ccc(N/C(C)=C/C(=O)c2ccc(C)o2)cc1` it is “inactive”. In the case of `Cc1ccccc1NC(=O)Cc1nc(COC(=O)/C=C/c2ccccc2)cs1`, the compound was classed as inactive. With `COC(=O)c1cc(/C=C/c2ccccc2)on1`, the call was inactive. The entry for `N#Cc1c(SCC(N)=O)nsc1SCc1ccccc1Cl` is “inactive”.

Regarding `O=C(CN1CCN(c2nc(-c3ccc(F)cc3)cs2)CC1)NCc1ccc2c(c1)OCO2`, the compound was classed as inactive. The entry for `CCCCOc1ccc(-c2nnn(C(C)C(=O)OCC)n2)cc1` (configuration not stated) is “inactive”; for `Cc1cccc(N2CCN(CC(=O)Nc3nccs3)CC2)c1C` it is “inactive”. The result for `CC1CCc2c(C(=O)Nc3nccs3)csc2C1` (configuration not stated) reads “inactive”; that for `Nc1ccc2cc(Br)ccc2c1`, “inactive”; that for `COC(=O)c1ccc(N/N=C/c2cc([N+](=O)[O-])cc(OC)c2O)cc1`, “inactive”.

`CC1CCN(C(=O)c2ccc(-c3ccccc3Cl)o2)CC1`: the call was inactive. The result for `COC(=O)Cc1ccc(NC(=O)c2ccc(Br)o2)cc1` reads “inactive”; that for `CCOC(=O)CSCC(=O)N1CCC(Cc2ccccc2)CC1`, “inactive”; that for `COc1ccc(OC(=O)c2cc3cc(Cl)ccc3oc2=O)cc1`, “inactive”.

As for `Cc1cccc(OCC(=O)NNC(=O)c2cc3ccccc3oc2=O)c1`, the result was inactive. As for `Cn1c(SCc2ccccc2)nc(N)c(N=O)c1=O`, the compound was classed as inactive. With `CCOc1ccc(N=CNc2ccc(OCC)cc2)cc1`, the call was inactive. The result for `CCOc1ccc(NC(=O)CSc2cn[nH]n2)cc1` reads “inactive”.

On to `Cc1ccc(C(=O)N/N=C/C=C/c2ccccc2)cc1`, for which the result was inactive. Consider `COc1ccc(OCCCC(=O)OC(C)C(=O)Nc2ccccc2[N+](=O)[O-])cc1` (configuration not stated), for which the outcome was inactive.

`CCOC(=O)COn1c2c(c3c4no[n+]([O-])c4ccc31)CCCC2`: the compound was called inactive. For `Cc1cc(O)c(/C=N/Nc2cccc(Cl)c2)c(=O)o1`, the compound was called inactive. The result for `Cc1cc(=O)n2[nH]c(Nc3cccc(Cl)c3)nc2n1` reads “inactive”; that for `COc1ccc(N2C(=O)C(Cl)=C(Nc3ccccc3O)C2=O)cc1`, “inactive”. The entry for `Nc1cnc(-c2ccccc2)nc1Cl` is “inactive”; for `COc1ccc2[nH]c(=O)c(CNc3cccc(C)c3)cc2c1` it is “inactive”.

Turning to `c1nc2n(n1)C1=C(CCCC1)C1(CCCCC1)N2`, the outcome was inactive. The entry for `O=c1oc(-c2ccccc2[N+](=O)[O-])nc2ccccc12` is “inactive”; for `CCOC(=O)c1ccc(NC(=S)NCCc2ccc(F)cc2)cc1` it is “inactive”. For `O=C(CCSc1ccc(Cl)cc1)NC12CC3CC(CC(C3)C1)C2`, the compound was classed as inactive. Take `Cc1ccc(CN2C3CCCC2CC(NC(=S)NCc2ccccc2)C3)cc1` (configuration not stated): the result was inactive. The entry for `O=C(Oc1ccccc1)c1ccccc1OS(=O)(=O)c1ccccc1` is “inactive”; for `Cc1cc(N2CCN(C(=O)Nc3ccccc3C#N)CC2)c2ccccc2n1` it is “inactive”; for `COc1cc(/C=C2\C(=O)N(c3ccc(S(N)(=O)=O)cc3)N=C2C)ccc1OC(=O)c1ccco1` it is “inactive”.

`CSc1nsc(SCC(=O)Nc2ccc(F)cc2F)n1`: the outcome was inactive. The result for `CC(OC(=O)c1cnc2ccccc2n1)c1ccccc1Cl` (configuration not stated) reads “inactive”. Take `Cc1nc(N2CCN(c3ccccn3)CC2)c2c(C)c(C(=O)N3CCN(c4ccc(F)cc4)CC3)sc2n1`: the compound was called inactive. The result for `CCOc1ccc(-n2c(O)c(/C=N/Nc3nnc(C)c(=O)[nH]3)c3ccccc3c2=O)cc1` reads “inactive”; that for `CCOc1ccc(NC(C)c2cc(Cl)ccc2O)cc1` (configuration not stated), “inactive”. The result for `CCc1ccc(Nc2n[n+](C)c(-c3ccncc3)s2)cc1` reads “inactive”.

On to `Cc1nc2ccc(NC(=O)c3ccc([N+](=O)[O-])cc3[N+](=O)[O-])cc2s1`, for which the call was inactive. The result for `Cc1ccc(C(=O)Nc2ccc3c4c(cccc24)CC3)cc1[N+](=O)[O-]` reads “inactive”; that for `O=C1c2ccccc2CC1Sc1nnc(-c2ccncc2)o1` (configuration not stated), “inactive”; that for `CC(C)NCC(O)c1ccc(O)c(O)c1` (configuration not stated), “inactive”. On to `CSc1ccccc1C(=O)NC1CCSc2ccccc21` (configuration not stated), for which the compound was called inactive. As for `CON(C)c1nc(C2CCCCC2)c2cc(C)ccc2n1`, the compound was classed as inactive. The result for `Cc1ccc(C)c(N/C(N)=N/c2nc(C)cc(C)n2)c1` reads “inactive”.

As to `C/C=C(\C)C(=O)Nc1cccc(C2=NOC3(C2)C[C@H](C(N)=O)N(C(=O)c2cc([N+](=O)[O-])cc([N+](=O)[O-])c2)C3)c1` (some centres not stated), the result was inactive. In the case of `CC(C)CCNC(=O)C(c1ccc(O)cc1)N(C(=O)C1COc2ccccc2O1)c1cccc(O)c1` (configuration not stated), the call was inactive. The entry for `CCOC(=O)COc1ccc(/C=C2\NC(=S)N(CC)C2=O)cc1` is “inactive”; for `Cc1cc2c(ccc3c2no[n+]3[O-])nn1` it is “inactive”; for `O=C(c1ccc(-c2cccc(C(F)(F)F)c2)o1)N1CCN(c2ccccc2O)CC1` it is “inactive”. As for `COC(=O)C(C)Oc1ccc2c(c1)O/C(=C\c1ccco1)C2=O` (configuration not stated), the outcome was inactive. The result for `CCOC(=O)C(C)Oc1ccc(OCc2ccccc2)cc1` (configuration not stated) reads “inactive”. The result for `Cn1ccnc1-c1nnn(-c2ccc(Cl)c(Cl)c2)n1` reads “inactive”. Regarding `CC12CCC(=O)N1C(C(=O)Nc1ccc(SC(F)F)cc1)CS2` (configuration not stated), the compound was called inactive. The entry for `CCn1cnc2sc(C(=O)Oc3ccc(Br)cc3)c(C)c2c1=O` is “inactive”; for `COc1ccc(NC(=O)CN(C)C(=O)c2n[nH]c3ccccc23)cc1` it is “inactive”. `COc1ccccc1C1CC(c2ccc(Cl)cc2)Nc2ncnn21` (configuration not stated): the result was inactive. The entry for `CCN(CC)S(=O)(=O)c1cc(C(=O)Oc2cccc(-c3cnc4ccccc4n3)c2)ccc1Br` is “inactive”; for `Cc1ccc(-c2ccc(C3C(C#N)=C(N)Oc4n[nH]c(C)c43)o2)cc1` (configuration not stated) it is “inactive”. As to `CCc1nnc(N/N=C/c2cc(C)c(C)cc2C)n1N`, the compound was classed as inactive. The entry for `COc1ccc(-c2nnn(CC(=O)OC3CCCCC3)n2)cc1OC` is “inactive”; for `CO[C@@H]1[C@@H](OC(N)=O)[C@@H](O)C(Oc2ccc3c(O)c(NC(=O)c4ccc(O)c(CC=C(C)C)c4)c(=O)oc3c2C)OC1(C)C` (some centres not stated) it is “inactive”; for `O=C(COC(=O)C1=COCCO1)NCc1ccc(Cl)cc1` it is “inactive”. The result for `O=Cc1ccc2noc(-c3ccc(Cl)cc3)c2c1` reads “inactive”; that for `O=S1(=O)CCC(N=Cc2ccc(-c3ccc(Cl)cc3)o2)C1` (configuration not stated), “inactive”. For the compound `Cc1cc(C)c2c(CN3CCN(Cc4ccccc4)CC3)cc(=O)oc2c1C`, the result was inactive. The result for `Cc1ccc2cc(C)c(N3CCN(c4ccccn4)CC3)nc2c1` reads “inactive”. The entry for `Cc1ccc2[nH]c3c(c2c1)CN(C(=O)CN1CCN(c2ccccn2)CC1)CC3` is “inactive”. The result for `C#CCOCCOCCOCCNc1nc(N2CCN(C(=O)C(Cc3ccc(O)cc3)n3cc(C(N)CC(C)C)nn3)CC2)nc(N2CCN(C(=O)C(Cc3cc4ccccc4[nH]3)n3cc(C(N)Cc4ccc(O)cc4)nn3)CC2)n1` (configuration not stated) reads “inactive”. As to `CC1(C)CN(c2ccccc2)N(C(=O)c2ccc(C#N)cc2)C1=O`, the result was inactive. The result for `CCOc1ccc(-n2cc(-c3ccccc3)c3c(=O)[nH]cnc32)cc1` reads “inactive”; that for `CCOc1ccc(N2CC(=O)Nc3ccccc3NCC2=O)cc1`, “inactive”. The result for `Cc1ccccc1-c1nc2cc(N)ccc2o1` reads “inactive”; that for `O=C([O-])c1ccccc1-[n+]1c(-c2ccccc2)cc(-c2ccccc2)cc1-c1ccccc1`, “inactive”. As for `Cc1nc(-c2ccc(Cl)cc2)sc1C1(C)CC(c2ccc(C#N)cc2)=NO1` (configuration not stated), the outcome was inactive. Turning to `CCOc1cc(C(=O)OCc2ccc(C(=O)OC)o2)cc(Br)c1OC`, the compound was called inactive. The result for `Cc1ccc(-c2ccnc(=S)[nH]2)cc1` reads “inactive”. The result for `CC12CN3CCN(CC(C3)/C1=N\NC(=O)Nc1cccc(Cl)c1)C2` reads “inactive”; that for `CNC(CC(C)C)C(=O)NC1C(=O)NC(CC(N)=O)C(=O)NC2C(=O)NC3C(=O)NC(C(=O)NC(C(=O)O)c4cc(O)cc(O)c4-c4cc3ccc4O)C(O)c3ccc(c(Cl)c3)Oc3cc2cc(c3OC2OC(CO)C(O)C(O)C2OC2C[C@](C)(N)C(O)C(C)O2)Oc2ccc(cc2Cl)C1O` (some centres not stated), “inactive”. The entry for `COc1cc(C)ccc1S(=O)(=O)N1CCN(C23CC4CC(CC(C4)C2)C3)CC1` is “inactive”; for `Brc1ccc(-c2nc3ncccn3c2Nc2ccc3c(c2)OCCO3)o1` it is “inactive”; for `COC(=O)[C@@H](NC(=O)O[C@@H]1C(=O)c2ccc(OC)cc2O[C@H]1c1cccc(C(F)(F)F)c1)C(C)C` it is “inactive”. `Cc1ccn2nc(S(=O)(=O)Nc3c(F)cccc3F)nc2n1`: the call was inactive. The entry for `Cc1ccc(OC(=O)CCN2C(=O)c3ccccc3C2=O)cc1C` is “inactive”; for `O=[N+]([O-])c1ccc(N2CCCCC2)s1` it is “inactive”.

The record behind these values is PubChem BioAssay AID435019 (Southern Research Specialized Biocontainment Screening …, 2010).
